From PubChem
Shown are actives, neighbours in structure and some others; about 2.5% of the full set was active somewhere.
Cruzain inh Det: qHTS Assay for Promiscuous and Specific Inhibitors of Cruzain (with detergent); Cruzipain (Trypanosoma cruzi), P25779; purified cruzain, Z-FR-AMC fluorescence, 0.01% Triton; Potency, µM, without a hit: max response, negative = inhibition, actives largely listed as inhibitors; 0.43% of 200,000 active; AID 1478, 2009;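 also: plate controls were neutral wells for no effect and buffer without enzyme for full effect; nearly all actives have a fitted effect of over 40% in size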
Target sequence (P25779 123-467 limits assumed): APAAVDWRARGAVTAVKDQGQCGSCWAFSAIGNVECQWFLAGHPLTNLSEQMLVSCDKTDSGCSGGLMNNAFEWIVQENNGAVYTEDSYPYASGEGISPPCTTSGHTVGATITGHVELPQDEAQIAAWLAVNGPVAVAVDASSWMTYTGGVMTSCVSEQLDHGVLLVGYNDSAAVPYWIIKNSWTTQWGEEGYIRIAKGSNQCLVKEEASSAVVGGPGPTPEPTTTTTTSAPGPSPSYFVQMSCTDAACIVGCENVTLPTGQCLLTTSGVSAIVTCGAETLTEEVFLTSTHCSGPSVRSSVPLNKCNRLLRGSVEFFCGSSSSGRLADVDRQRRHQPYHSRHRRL
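Cysteine protease activity tested under reducing, mildly acidic conditions (100 mM sodium acetate pH 5.5, 5 mM DTT) plus 0.01% Triton X-100. Cruzain 1.5 nM; substrate Z-FR-AMC 2 uM; 15 min compound preincubation at room temperature.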
Cruzain noTriton: qHTS Assay for Promiscuous and Specific Inhibitors of Cruzain (without detergent); purified cruzain, Z-FR-AMC fluorescence, no detergent; Potency, µM, without a hit: max response, negative = inhibition, actives largely listed as inhibitors; 2.3% of 200,000 active;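 also: plate controls were enzyme without inhibitor for no effect and buffer without enzyme for full effect; nearly all actives have a fitted effect of over 40% in size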
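Purified cruzain at 1.5 nM, pre-incubated 15 min with compound at room temperature in 100 mM sodium acetate pH 5.5, 5 mM DTT, 0.00005% Triton X-100. Reaction started with 2 uM Z-FR-AMC; AMC fluorescence increase over 60 s gives rate.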
An asterisk follows results filed as active. Calls follow the shape of the dose curve; as a rule, active = well fitted curve in the direction sought with a large enough effect; inconclusive = small, poorly fitted or top-dose-only effect, or another doubt; inactive = no such curve, though single readings can be large; an effect the other way counts as inactive or inconclusive. Potency is read from the fitted curve at half-maximal effect.

Screening CN1CCN(c2oc(/C=C/c3ccc(F)cc3)nc2C#N)CC1 returned Cruzain inh Det 25.1µM* and Cruzain noTriton 25.1µM*.
For CC(C)c1ccc(OCC(=O)NC(=S)Nc2ccc3c4c(cccc24)CC3)cc1 the results were Cruzain inh Det 1.2% and Cruzain noTriton 25.1µM*.
Screening CCOc1ccc(NC(=O)N2CCN(c3nnc(C)c4c(C)n(-c5ccccc5)nc34)CC2)cc1 returned Cruzain inh Det 4.7% and Cruzain noTriton 8.4%.
O=C(NCc1ccco1)c1cc(-c2cccs2)nc2ccccc12 was read as Cruzain inh Det -15.4% and Cruzain noTriton -12.8%.
For CC(C)N(C#N)c1nc(N2CCOCC2)nc(N2CCOCC2)n1 the results were Cruzain inh Det 2.3% and Cruzain noTriton -5.4%.
Screening Cc1ccc(S(=O)(=O)NCCc2cn3ccsc3n2)c(C)c1 returned Cruzain inh Det -1.6% and Cruzain noTriton -0.7%.
For Cc1nc2c(c(C)c1CCC(=O)N1CCN(c3ccccc3)CC1)c(=O)n(C)c(=O)n2C the results were Cruzain inh Det 0.1% and Cruzain noTriton -2.2%.
CCc1ccc(-c2csc(NC(=O)Oc3ccccc3)n2)cc1 was read as Cruzain inh Det 0.1% and Cruzain noTriton 12.6µM*.
`Cc1cc(C(=O)CSc2nnnn2-c2ccccc2)c(C)n1-c1ccc2c(c1)OCO2` gave Cruzain inh Det -3.3% and Cruzain noTriton 3.16µM*.
Cc1cccc(NC(=O)CSc2nc(C)c(CC(=O)c3ccc(Br)cc3)c(C)c2C#N)c1C was read as Cruzain inh Det 2.9% and Cruzain noTriton 12.6µM*.
For COc1ccc([C@@H](C)C(=O)c2ccc(O)cc2O)cc1 the results were Cruzain inh Det -12.7% and Cruzain noTriton -3.1%.
COc1ccccc1NS(=O)(=O)c1ccc(Cl)c(NC(=S)NC(=O)C2CCCC2)c1 was read as Cruzain inh Det -13.2% and Cruzain noTriton inconclusive.
COc1ccc(C)cc1NC(=O)CSc1ncc2c(n1)-c1ccc(Cl)cc1N(Cc1ccccc1)S2(=O)=O was read as Cruzain inh Det -1.7% and Cruzain noTriton 3.16µM*.
Cc1ccc(-c2cc(-c3ccccc3)[nH]c(=S)c2C#N)cc1 was read as Cruzain inh Det -9.3% and Cruzain noTriton 15.8µM*.
For COc1ccc2c(c1)CCc1c(C(=O)Nc3c(C)nn(Cc4ccc(Cl)cc4)c3C)noc1-2 the results were Cruzain inh Det -5.4% and Cruzain noTriton 2.0%.
CCOC(=O)c1c(NC(=O)c2ccc(S(=O)(=O)N(CC(C)C)CC(C)C)cc2)sc2c1CCN(C(=O)OCC)C2 was read as Cruzain inh Det -0.2% and Cruzain noTriton -9.0%.
Screening Fc1ccc(CSc2ccc3nnc(-c4cccs4)n3n2)cc1 returned Cruzain inh Det -2.0% and Cruzain noTriton inconclusive.
`O=C(Nc1nnc(CCS(=O)(=O)c2ccc3ccccc3c2)s1)c1ccc([N+](=O)[O-])cc1` gave Cruzain inh Det -0.6% and Cruzain noTriton 12.6µM*.
`CCOc1ccc(-c2nn(-c3ccccc3)cc2/C=C2\SC(=S)N(Cc3ccco3)C2=O)cc1` gave Cruzain inh Det -5.7% and Cruzain noTriton 10µM*.
Screening CCCCCCNc1nc(NCc2ccco2)nc(OCC)n1 returned Cruzain inh Det -4.5% and Cruzain noTriton -0.6%.
For CC1CCC/C(=N\NC(=S)NCc2ccccc2)C1 (configuration not stated) the results were Cruzain inh Det -1.2% and Cruzain noTriton -1.7%.
For Cc1cn2c(=O)cc(COC(=O)c3cccc(NC(=O)c4ccccc4C)c3)nc2s1 the results were Cruzain inh Det 2.8% and Cruzain noTriton -2.4%.
Screening Cc1ccc(C)c(CN2C(=O)N(c3cc(Cl)ccc3C)S(=O)(=O)c3ccccc32)c1 returned Cruzain inh Det 2.5% and Cruzain noTriton 21.1%.
`CCOc1ccc(CNC(=O)c2oc3c(c2C)-c2nn(Cc4cccc(Cl)c4)cc2CC3)cc1` gave Cruzain inh Det -3.5% and Cruzain noTriton 10.4%.
`CCOC(=O)c1c(NC(=O)c2cc(OCC)c(OCC)c(OCC)c2)sc2c1CCCCC2` gave Cruzain inh Det -0.3% and Cruzain noTriton 18.0%.
`COc1cc2c(=O)n(Cc3ccccc3)c(=O)n(CC(=O)Nc3cc(C(F)(F)F)ccc3Cl)c2cc1OC` gave Cruzain inh Det 6.9% and Cruzain noTriton 3.0%.
CCOC(=O)C1=NN(c2ccc(OC)cc2)C(c2ccccc2)CC1=O (configuration not stated) was read as Cruzain inh Det -11.1% and Cruzain noTriton -8.6%.
`O=C(Nc1ccc(N2CCCC2)cc1)c1ccc([N+](=O)[O-])cc1Cl` gave Cruzain inh Det -0.4% and Cruzain noTriton 10µM*.
`COc1cccc(-c2nc(-c3ccccc3)no2)c1` gave Cruzain inh Det -3.1% and Cruzain noTriton -0.6%.
Screening Cc1ccc(N2C(=O)CS(=O)(=O)C23C(=O)N(Cc2ccccc2F)c2ccccc23)cc1Cl (configuration not stated) returned Cruzain inh Det -4.6% and Cruzain noTriton 1.26µM*.
For COc1ccc(C)cc1NS(=O)(=O)c1ccc2c3c(cccc13)C(=O)N2 the results were Cruzain inh Det -12.0% and Cruzain noTriton 23.4%.
